From PMC9911399, “Two distinct binding modes provide the RNA-binding protein RbFox with extraordinary sequence specificity”
Residue numbers refer to the chain shown, from its start. In all, about 16,000 sequences were measured (“ka relative to ugcaugu”: median about 0.0091, highest 2% from about 0.032 on). The sample as a whole holds a higher share of the highest values than the screen did.

T1: RBFOX1 RRM (Homo sapiens, UniProt Q9NWB1 109-208)
T1 sequence: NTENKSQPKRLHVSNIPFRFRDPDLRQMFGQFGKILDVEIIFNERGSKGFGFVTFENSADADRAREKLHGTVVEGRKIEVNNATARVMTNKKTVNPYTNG

B1: UCGUGUC (DNA:RNA)
RNA: GGGAGACCGGAAUUCAGAUUGUCCUCGUGUCUUAAAUCCCGUCGUAGCCACCA
DNA 1: CAATCTGAATTCCGGTCTCCC
DNA 2: TGGTGGCTACGACGGGATT
B2: AGCGUAU (DNA:RNA)
RNA: GGGAGACCGGAAUUCAGAUUGUCCAGCGUAUUUAAAUCCCGUCGUAGCCACCA
DNA 1: CAATCTGAATTCCGGTCTCCC
DNA 2: TGGTGGCTACGACGGGATT
B3: CCUGAUG (DNA:RNA)
RNA: B1 RNA with U25C, G27U, U28G, G29A, C31G
DNA 1: CAATCTGAATTCCGGTCTCCC
DNA 2: TGGTGGCTACGACGGGATT
B4: GCGUCGC (DNA:RNA)
RNA: B1 RNA with U25G, G29C, U30G
DNA 1: CAATCTGAATTCCGGTCTCCC
DNA 2: TGGTGGCTACGACGGGATT
B5: GUGAUAC (DNA:RNA)
RNA: B2 RNA with A25G, G26U, C27G, G28A, U31C
DNA 1: CAATCTGAATTCCGGTCTCCC
DNA 2: TGGTGGCTACGACGGGATT
B6: CCGUGAG (DNA:RNA)
RNA: B1 RNA with U25C, U30A, C31G
DNA 1: CAATCTGAATTCCGGTCTCCC
DNA 2: TGGTGGCTACGACGGGATT
B7: GAACUGU (DNA:RNA)
RNA: B2 RNA with A25G, G26A, C27A, G28C, A30G
DNA 1: CAATCTGAATTCCGGTCTCCC
DNA 2: TGGTGGCTACGACGGGATT
B8: GUGGAGA (DNA:RNA)
RNA: B2 RNA with A25G, G26U, C27G, U29A, A30G, U31A
DNA 1: CAATCTGAATTCCGGTCTCCC
DNA 2: TGGTGGCTACGACGGGATT
B9: CGGGAUG (DNA:RNA)
RNA: B2 RNA with A25C, C27G, U29A, A30U, U31G
DNA 1: CAATCTGAATTCCGGTCTCCC
DNA 2: TGGTGGCTACGACGGGATT
B10: GGAUGUC (DNA:RNA)
RNA: B1 RNA with U25G, C26G, G27A
DNA 1: CAATCTGAATTCCGGTCTCCC
DNA 2: TGGTGGCTACGACGGGATT
B11: GGAUGUG (DNA:RNA)
RNA: B1 RNA with U25G, C26G, G27A, C31G
DNA 1: CAATCTGAATTCCGGTCTCCC
DNA 2: TGGTGGCTACGACGGGATT
B12: GUGGAUG (DNA:RNA)
RNA: B1 RNA with U25G, C26U, U28G, G29A, C31G
DNA 1: CAATCTGAATTCCGGTCTCCC
DNA 2: TGGTGGCTACGACGGGATT
B13: GGGAUGU (DNA:RNA)
RNA: B2 RNA with A25G, C27G, G28A, A30G
DNA 1: CAATCTGAATTCCGGTCTCCC
DNA 2: TGGTGGCTACGACGGGATT
B14: GGAGAUG (DNA:RNA)
RNA: B2 RNA with A25G, C27A, U29A, A30U, U31G
DNA 1: CAATCTGAATTCCGGTCTCCC
DNA 2: TGGTGGCTACGACGGGATT
B15: CCGGAUG (DNA:RNA)
RNA: B1 RNA with U25C, U28G, G29A, C31G
DNA 1: CAATCTGAATTCCGGTCTCCC
DNA 2: TGGTGGCTACGACGGGATT
B16: GGAUGUU (DNA:RNA)
RNA: B1 RNA with U25G, C26G, G27A, C31U
DNA 1: CAATCTGAATTCCGGTCTCCC
DNA 2: TGGTGGCTACGACGGGATT
B17: UUGGAUG (DNA:RNA)
RNA: B1 RNA with C26U, U28G, G29A, C31G
DNA 1: CAATCTGAATTCCGGTCTCCC
DNA 2: TGGTGGCTACGACGGGATT
B18: GGGGAUG (DNA:RNA)
RNA: B2 RNA with A25G, C27G, U29A, A30U, U31G
DNA 1: CAATCTGAATTCCGGTCTCCC
DNA 2: TGGTGGCTACGACGGGATT
B19: GGAUUGU (DNA:RNA)
RNA: B2 RNA with A25G, C27A, G28U, A30G
DNA 1: CAATCTGAATTCCGGTCTCCC
DNA 2: TGGTGGCTACGACGGGATT
B20: AACCAGU (DNA:RNA)
RNA: B2 RNA with G26A, G28C, U29A, A30G
DNA 1: CAATCTGAATTCCGGTCTCCC
DNA 2: TGGTGGCTACGACGGGATT
B21: AAUAAUU (DNA:RNA)
RNA: B2 RNA with G26A, C27U, G28A, U29A, A30U
DNA 1: CAATCTGAATTCCGGTCTCCC
DNA 2: TGGTGGCTACGACGGGATT
B22: UGUGACC (DNA:RNA)
RNA: B2 RNA with A25U, C27U, U29A, A30C, U31C
DNA 1: CAATCTGAATTCCGGTCTCCC
DNA 2: TGGTGGCTACGACGGGATT
B23: CAAGGCG (DNA:RNA)
RNA: B2 RNA with A25C, G26A, C27A, U29G, A30C, U31G
DNA 1: CAATCTGAATTCCGGTCTCCC
DNA 2: TGGTGGCTACGACGGGATT
B24: CUCGCUC (DNA:RNA)
RNA: B2 RNA with A25C, G26U, U29C, A30U, U31C
DNA 1: CAATCTGAATTCCGGTCTCCC
DNA 2: TGGTGGCTACGACGGGATT
B25: UUUUCCG (DNA:RNA)
RNA: B1 RNA with C26U, G27U, G29C, U30C, C31G
DNA 1: CAATCTGAATTCCGGTCTCCC
DNA 2: TGGTGGCTACGACGGGATT
B26: CAUCAAA (DNA:RNA)
RNA: B2 RNA with A25C, G26A, C27U, G28C, U29A, U31A
DNA 1: CAATCTGAATTCCGGTCTCCC
DNA 2: TGGTGGCTACGACGGGATT
B27: GCCGGCC (DNA:RNA)
RNA: B1 RNA with U25G, G27C, U28G, U30C
DNA 1: CAATCTGAATTCCGGTCTCCC
DNA 2: TGGTGGCTACGACGGGATT
B28: UACAGCU (DNA:RNA)
RNA: B2 RNA with A25U, G26A, G28A, U29G, A30C
DNA 1: CAATCTGAATTCCGGTCTCCC
DNA 2: TGGTGGCTACGACGGGATT
B29: CUGCAUC (DNA:RNA)
RNA: B1 RNA with U25C, C26U, U28C, G29A
DNA 1: CAATCTGAATTCCGGTCTCCC
DNA 2: TGGTGGCTACGACGGGATT
B30: CUGCAUG (DNA:RNA)
RNA: B1 RNA with U25C, C26U, U28C, G29A, C31G
DNA 1: CAATCTGAATTCCGGTCTCCC
DNA 2: TGGTGGCTACGACGGGATT
B31: UGCAUAU (DNA:RNA)
RNA: B2 RNA with A25U, G28A
DNA 1: CAATCTGAATTCCGGTCTCCC
DNA 2: TGGTGGCTACGACGGGATT
B32: CUGCAUA (DNA:RNA)
RNA: B1 RNA with U25C, C26U, U28C, G29A, C31A
DNA 1: CAATCTGAATTCCGGTCTCCC
DNA 2: TGGTGGCTACGACGGGATT
B33: UGCAUUU (DNA:RNA)
RNA: B2 RNA with A25U, G28A, A30U
DNA 1: CAATCTGAATTCCGGTCTCCC
DNA 2: TGGTGGCTACGACGGGATT
B34: UGCAUGU (DNA:RNA)
RNA: B2 RNA with A25U, G28A, A30G
DNA 1: CAATCTGAATTCCGGTCTCCC
DNA 2: TGGTGGCTACGACGGGATT

target: T1, RBFOX1 RRM; assay: EMSA; HiTS-Eq, 1 nM pool, 10 min; buffer printed only for the single-RNA assays: 10 mM Tris pH 7.5, 150 mM NaCl, 3.4 mM EDTA, 0.001% NP-40, 30 C; conditions: tags: His6 N-terminal (pET28a); label: 5' 32P
How it was run: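 Relative association constants, normalised to the cognate motif, were derived by comparing read counts of each RNA species with those of the control reaction. The RNA sequenced was the free fraction, separated by 8% native PAGE after a 10 min equilibration in 50 µL of 1 nM 5′-radiolabelled RNA (7 randomized nucleotides) with increasing concentrations of purified wild-type or mutant RbFox RRM.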

Point of comparison: B19, binding signal 0.0266 KA relative to UGCAUGU. Against it:
- B1 — lower, 0.0187 KA relative to UGCAUGU
- B2 — lower, 0.00639 KA relative to UGCAUGU
- B3 — lower, 0.0205 KA relative to UGCAUGU
- B4 — lower, 0.0157 KA relative to UGCAUGU
- B5 — lower, 0.00876 KA relative to UGCAUGU
- B6 — lower, 0.0105 KA relative to UGCAUGU
- B7 — lower, 0.0163 KA relative to UGCAUGU
- B8 — lower, 0.0173 KA relative to UGCAUGU
- B9 — higher, 0.0412 KA relative to UGCAUGU
- B10 — higher, 0.027 KA relative to UGCAUGU
- B11 — lower, 0.0207 KA relative to UGCAUGU
- B12 — higher, 0.0371 KA relative to UGCAUGU
- B13 — higher, 0.048 KA relative to UGCAUGU
- B14 — higher, 0.0269 KA relative to UGCAUGU
- B15 — lower, 0.00955 KA relative to UGCAUGU
- B16 — lower, 0.0216 KA relative to UGCAUGU
- B17 — higher, 0.0302 KA relative to UGCAUGU
- B18 — higher, 0.0389 KA relative to UGCAUGU
- B20 — lower, 0.000945 KA relative to UGCAUGU
- B21 — lower, 0.00136 KA relative to UGCAUGU
- B22 — lower, 0.0155 KA relative to UGCAUGU
- B23 — lower, 0.00837 KA relative to UGCAUGU
- B24 — lower, 0.00968 KA relative to UGCAUGU
- B25 — lower, 0.0112 KA relative to UGCAUGU
- B26 — lower, 0.00054 KA relative to UGCAUGU
- B27 — lower, 0.0116 KA relative to UGCAUGU
- B28 — lower, 0.00395 KA relative to UGCAUGU
- B29 — lower, 0.0212 KA relative to UGCAUGU
- B30 — higher, 1.04 KA relative to UGCAUGU
- B31 — lower, 0.0115 KA relative to UGCAUGU
- B32 — lower, 0.017 KA relative to UGCAUGU
- B33 — lower, 0.0179 KA relative to UGCAUGU
- B34 — higher, 1 KA relative to UGCAUGU
